Among all 68,000 compounds or so, about 2,700 (4%) showed an effect of 50% or more. For the sample, strong results were picked, then their nearest neighbours and some compounds at random.

This test concerns Plasmodium berghei. Put plainly: Screen against P. berghei liver stage (PbLuc), transformed with Luciferase, at 2uM. Particulars: tested at 2 uM. In kind it is functional, HepG2.
Regarding `Cn1cc(CN2C[C@H]3CCN(C(=O)c4cscn4)C[C@H]3C2)cn1`, the INHIBITION is 34.24%.
With `CS(=O)(=O)c1cccc(C(=O)NCc2nc3cc(F)ccc3[nH]2)c1`, the INHIBITION is 30.57%.
The result for `CN(C)CC1CN(C(=O)CCc2ccccc2)Cc2nccn2C1` (stereo not drawn) reads -43.66%; that for `CCn1cnnc1CNC(=O)N(C)Cc1cccc(OC(F)F)c1`, 64.16%.
The result for `Cc1ccc(-n2ccnc2)c(C(=O)NCCOCC2CCCO2)c1` (stereo not drawn) reads 51.4%; that for `CC(C)c1cc(NC(=O)CN2CCCC2Cn2cncn2)on1` (stereo not drawn), -98.79%.
As for `c1ccc2oc(CCCN3CCCC3c3noc(C4CC4)n3)nc2c1` (stereo not drawn), the figure is 18.86%; as for `Cc1nc(CN2CCC3(CCN(C(=O)c4ccoc4C)CC3)C2)cs1`, -13.88%.
For `CN1CCC2(CC1)CN(C(=O)c1cccc3cccnc13)CCN2C`, the INHIBITION is 9.11%.
The result for `Cc1cc(C[C@@H]2COC[C@H]2NCc2ccc(Cl)c(Cl)c2)on1` reads -44.61%; that for `CCCn1c(C)c(CC(=O)NCCOC)c2c1CC(C)(C)CC2=O`, 18.91%; that for `CC(C(=O)NCc1ccc(N2CCN(C)CC2)nc1)n1cccn1` (stereo not drawn), 23.16%.
As for `Cc1cc(C)nc(C2CCN(c3ccncn3)C2)n1` (stereo not drawn), the figure is 80.06%; as for `CC(=O)N1CCC(Cc2cncc(-c3c(C)n[nH]c3C)n2)C1` (stereo not drawn), 23.22%.
As for `Cc1cc(CN(C)C(=O)C2CC(c3cccc(F)c3)=NO2)no1` (stereo not drawn), the figure is -30.08%; as for `CCCOCC(=O)N1CCc2c(cccc2S(=O)(=O)N2CCOCC2)C1`, 53.05%; as for `CN(CCn1nc2ccccn2c1=O)CC(=O)N1CCCC1`, 17.19%.
On to `CCc1nc(C2CCCN(C(=O)c3ccc(OC)cc3)C2)no1` (stereo not drawn), for which the INHIBITION was 48.43%.
The result for `CC1Cc2cc(-c3cncn3CC(=O)NC(C)(C)C)ccc2N1C` (stereo not drawn) reads 37.4%; that for `CC(C)CCN1CCNC(=O)C1CC(=O)NCCc1cc(O)ncn1` (stereo not drawn), 17.99%; that for `CCCc1nn(C2CCN(C(C)C)C2=O)c(=O)o1` (stereo not drawn), -78.95%.
As for `CCC(C(=O)NC(C)(C)C)n1cccc(OC)c1=O` (stereo not drawn), the figure is 56.16%.
Turning to `O=C1CN(Cc2ccc3ccccc3n2)CCN1C1CCCC1`, the INHIBITION is given as -34.37%.
As for `CC(NCc1cnc(N2CCOCC2)nc1)c1ccc(Cl)s1` (stereo not drawn), the figure is -62.93%; as for `Fc1ccc(CCC2CCCN(Cc3c[nH]cn3)C2)c(F)c1` (stereo not drawn), -20.35%.
As for `CCS(=O)(=O)CCN1CCCC1c1noc(C2CC2)n1` (stereo not drawn), the figure is 51.21%; as for `CC(C)(C)NC(=O)c1cccc(CN2CCS(=O)(=O)CC2)c1`, 12.32%.
As for `COC1COC2(CCN(Cc3ccco3)CC2)C1` (stereo not drawn), the INHIBITION was determined as 24.91%.
As for `CC(=O)N(Cc1ncc(C)o1)C1CCN(Cc2ccncc2Cl)C1` (stereo not drawn), the figure is 53.72%; as for `CC[S+](CC)[c-]1c(=O)[nH]c(=O)n(CCc2ccc(F)cc2)c1=O`, 9.31%; as for `NCC1(c2cccc(C(F)(F)F)c2)CC1`, 74.11%.
Turning to `O[C@@H]1CC(CNCC2CC2)(COc2cccnc2)C[C@@H]1O` (stereo partly drawn), the INHIBITION came to 39.62%.
As for `O[C@@H]1CC(CNCC2CCCC2)(COc2cccnc2)C[C@@H]1O` (stereo partly drawn), the figure is 42.64%; as for `Cc1n[nH]c(C2CN(Cc3nnc(C4CC4)n3C)CCO2)n1` (stereo not drawn), -82.49%.
As for `CCCC(C)Sc1nnnn1C1CCOCC1` (stereo not drawn), the figure is 61.27%; as for `Cc1ccc(S(=O)(=O)NCCOc2ccc3nnc(C)n3n2)s1`, 17.47%; as for `CC(=O)N(Cc1ncc(C)o1)C1CCN(Cc2cccnc2)C1` (stereo not drawn), 41.72%.
As for `Cc1nc(C2CCCN(C(=O)CCn3ccccc3=O)C2)no1` (stereo not drawn), the INHIBITION was 47.23%.
As for `CCN(C)S(=O)(=O)N1C[C@H]2CC[C@@H](C1)N(Cc1cscn1)C2=O`, the INHIBITION was 48.21%.
Consider `CC(C)(NCC(=O)NCCC#N)c1ccc2c(c1)OCCO2`, for which the INHIBITION is on record as -9.66%.
As for `CCN1CC(C(=O)N(C)Cc2ccon2)CC1=O` (stereo not drawn), the figure is -26.32%; as for `Cc1cc(CN(C)C(=O)CN2CCCC2=O)no1`, 51.36%.
As for `O=C1CC(NS(=O)(=O)c2ccc3ccccc3c2)CN1` (stereo not drawn), the figure is 2.11%; as for `Cc1ccc(C(=O)N2C[C@@H]3CCCO[C@@H]3[C@H](N3CCOCC3)C2)cn1`, -35.23%.
The result for `Cc1ncc(CN2CCN(c3ccc4nncn4n3)C(C)C2)s1` (stereo not drawn) reads 64.71%.
For the compound `Cc1ccc(C(=O)N(C)CC(=O)Nc2cccc(C)n2)cn1`, the INHIBITION came to 23.76%.
As to `CC(C)CN(CC(O)c1ccc(F)cc1)C(=O)c1cc[nH]n1` (stereo not drawn), the INHIBITION is 10.91%.
The result for `CCN1CCc2c(CNC(=O)c3nccn3C)cncc2C1` reads 10.71%; that for `Cc1nc(C)n(CC2CCCCN2Cc2cn3ccccc3n2)n1` (stereo not drawn), -0.05%; that for `COCc1cnc2n1CCN(C(=O)c1ccc3ccccc3n1)C2C` (stereo not drawn), 53.08%.
The result for `CN(Cc1cccc(OC(F)(F)F)c1)C(=O)c1cnsn1` reads 10.1%; that for `Cc1cc(CN2CCN(C(=O)NCc3ccco3)CC2)no1`, -24.5%; that for `COCC(=O)N1CC[C@H]2C[C@H](c3nc(C)no3)O[C@@H]2C1`, -1.81%.
As for `COCCOCC(=O)NCc1ccc(N(C)C)nc1`, the figure is 64.08%.
Take `COc1cc(N2C[C@@H]3COC[C@]3(COCc3cccc(C)n3)C2)ncn1`: the INHIBITION turned out to be 0.14%.
As for `COC1COC2(CCN(c3ccc(C#N)cc3)CC2)C1` (stereo not drawn), the figure is -13.61%; as for `CC(C)Nc1cccc(CNC(=O)N2CCCC2)c1`, -24.87%; as for `Cc1cc(CN(C)C(=O)NCc2ccco2)no1`, 66.88%.
On to `Cn1cccc(NC(=O)N2CCC(COCc3ccccc3)C2)c1=O` (stereo not drawn), for which the INHIBITION is -5.79%.
The result for `CCn1ccnc1CN1CCN(CCOc2ccc(C#N)cc2)CC1` reads -12.75%; that for `CNC(=O)C1CCN(c2ncnc3c2CCN(C(=O)C2CC2)C3)C1` (stereo not drawn), 16.53%.
The result for `CCc1ccc(C(=O)N2CCN(CCO)CC2)o1` reads 31.7%.
The result for `OCC1(O)CCN(c2ncccc2C(F)(F)F)CC1` reads 65.3%; that for `Cn1cc(CC2CC(=O)N(Cc3ccc(Cl)cc3)C2=O)cn1` (stereo not drawn), 29.4%; that for `CNC(=O)N1C[C@@H]2C[C@H](C(=O)Nc3ccccc3)[C@H](C1)O2`, 6.57%.
With `O=C(Cc1c[nH]c2ccccc12)N1CCN(C(=O)c2ccoc2)CC1`, the INHIBITION is 54.49%.
The result for `CC(C)(C)c1csc(CNC(=O)C2NCCc3[nH]cnc32)n1` (stereo not drawn) reads 12.08%; that for `COc1ccccc1C(=O)N1CC(=O)N(Cc2ccco2)CC(O)C1` (stereo not drawn), -8.2%.

The values above are taken from ChEMBL document CHEMBL4513216, “Probing the Open Global Health Chemical Diversity Library for Multistage-Active Starting Points for Next-Generation Antimalarials” (ACS Infect Dis, 2020).
